Screening data as filed in PubChem.
This is one part of a sample in which hits are shown more often than they occur.
nsP2pro inh – CHIKV nsP2 protease inhibition, primary qHTS; 31,000 tested, 1.1% active; AID 1964107; Potency, µM (top dose mostly 24.9 µM), usual class: inhibitors; Q8JUX6; FRET peptide cleavage, nsP2pro, fluorescence 1 h; further: nearly all actives have a fitted effect of over 60% in size
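Purified recombinant nsP2pro (150 nM final) in 10 mM Tris-HCl pH 8.0 with 0.01% Tween 20 was preincubated 15 min at room temperature with compound (7 concentrations, up to 25 uM). FRET peptide 2 substrate (2.5 uM final) was then added; fluorescence was read after 1 h.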
nsP2 cell sec – inhibits CHIKV nsP2 protease in cells | cell-based CHIKV nsP2 protease reporter assay | shares compounds with nsP2pro inh | Potency, µM (titrated, usually from 51.1 µM), hits mostly inhibitors | 450 tested, 10% active | AID 1964100; further: nearly all actives have a fitted effect of over 70% in size
NSP2 full ctr – full-length CHIKV NSP2 protease inhibition, selectivity; Potency, µM (top dose mostly 50.7 µM), hits mostly inhibitors; Full-length CHIKV NSP2 protease enzymatic counterscreen; 410 tested, 39% active; shares compounds with nsP2pro inh; further: nearly all actives have a fitted effect of over 65% in size
Furin counterscr – inhibits human furin in a CHIKV nsP2 protease selectivity counterscreen. Potency, µM (top dose mostly 50.6 µM), most hits filed as inhibitors. AID 1964102. shares compounds with nsP2pro inh. 410 tested, 6% active. Recombinant human furin enzymatic counterscreen, fluorogenic substrate
Target sequence (P09958 whole entry, looked up): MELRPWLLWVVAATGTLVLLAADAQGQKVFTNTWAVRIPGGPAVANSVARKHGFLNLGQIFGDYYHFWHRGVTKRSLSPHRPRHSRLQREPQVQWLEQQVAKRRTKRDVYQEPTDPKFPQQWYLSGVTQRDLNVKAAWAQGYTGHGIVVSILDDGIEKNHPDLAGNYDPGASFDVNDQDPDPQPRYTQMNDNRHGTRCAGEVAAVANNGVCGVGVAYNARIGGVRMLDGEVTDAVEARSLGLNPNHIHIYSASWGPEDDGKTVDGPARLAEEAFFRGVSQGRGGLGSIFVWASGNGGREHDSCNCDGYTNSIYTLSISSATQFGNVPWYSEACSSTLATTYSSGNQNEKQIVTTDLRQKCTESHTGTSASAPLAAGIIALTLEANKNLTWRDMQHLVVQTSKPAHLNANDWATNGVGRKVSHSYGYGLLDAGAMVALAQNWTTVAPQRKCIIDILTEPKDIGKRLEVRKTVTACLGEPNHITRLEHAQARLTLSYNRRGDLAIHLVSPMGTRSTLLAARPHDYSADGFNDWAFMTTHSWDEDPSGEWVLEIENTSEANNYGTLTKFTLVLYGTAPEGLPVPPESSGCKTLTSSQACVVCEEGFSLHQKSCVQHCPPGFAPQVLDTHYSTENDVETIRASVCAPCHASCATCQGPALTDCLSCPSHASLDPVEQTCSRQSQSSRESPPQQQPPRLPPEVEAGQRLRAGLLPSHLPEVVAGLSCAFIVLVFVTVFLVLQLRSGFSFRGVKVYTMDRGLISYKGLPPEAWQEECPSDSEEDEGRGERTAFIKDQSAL
NS23 peptide cs – nsP2pro inhibition on native NS2/3 peptide substrate; shares compounds with nsP2pro inh; Purified CHIKV nsP2 protease, endogenous NS2/3 peptide cleavage; 410 tested, 34% active; Potency, µM (series often up to 51 µM), hits mostly inhibitors; further: nearly all actives have a fitted effect of over 55% in size
Papain cs – selectivity counter-screen for CHIKV nsP2 protease inhibitors: papain; 410 tested, 5% active; AID 1964104; purified papain protease activity, enzymatic inhibition; shares compounds with nsP2pro inh; Potency, µM (top dose mostly 51 µM), most hits filed as inhibitors
nsP2pro confirm – CHIKV nsP2 protease inhibition, confirmatory qHTS; 410 tested, 43% active; Potency, µM (doses to about 25.5 µM), actives largely listed as inhibitors; CHIKV nsP2 protease enzymatic activity, qHTS; shares compounds with nsP2pro inh; AID 1964105; further: nearly all actives have a fitted effect of over 75% in size
HCV NS3 counter – selectivity counter-screen for CHIKV nsP2 protease inhibitors: HCV NS3/4A; AID 1964106; shares compounds with nsP2pro inh; 410 tested, 20% active; HCV NS3/4A protease biochemical counterscreen; Potency, µM (top dose mostly 50.9 µM), most hits filed as inhibitors; further: nearly all actives have a fitted effect of over 55% in size
Large screens that a line does not name were inactive (follow-up assays come after a bar, where shown). The call rests on the fitted dose curve.

O=C1C2CC=CCC2C(=O)N1SC(Cl)(Cl)Cl (centres undefined)	nsP2pro inh 1.8µM | nsP2 cell sec inconclusive | NSP2 full ctr 2.9µM | Furin counterscr inactive | NS23 peptide cs 5.8µM | Papain cs inactive | nsP2pro confirm 0.9µM | HCV NS3 counter inconclusive
Cc1sc(NC(=O)Cc2ccc3c(c2)OCO3)nc1-c1ccc2c(c1)CCN2C(=O)C1CCCCC1	none
C/C=C/C=C/C(=O)OC1CC/C=C/C(O)C(O)C(CCC)OC1=O (centres undefined)	nsP2pro inh inconclusive | nsP2 cell sec inactive | NSP2 full ctr inactive | Furin counterscr inactive | NS23 peptide cs inactive | Papain cs inconclusive | nsP2pro confirm inactive | HCV NS3 counter inactive
N#Cc1ccccc1S(=O)(=O)N1CCN(S(=O)(=O)c2ccc3c(c2)OCCO3)CC1	none
CCCS(=O)(=O)Nc1ccc(F)c(C(=O)c2c[nH]c3ncc(-c4ccc(Cl)cc4)cc23)c1F	none
N#Cc1ccc(-c2ccc(CNc3ccc(N4CCCCC4)cc3)o2)cc1	nsP2pro inh 3.55µM | nsP2 cell sec inconclusive | NSP2 full ctr inactive | Furin counterscr inactive | NS23 peptide cs inconclusive | Papain cs inactive | nsP2pro confirm inconclusive | HCV NS3 counter 1.83µM
Cc1cccc(N2CCN(C(c3ccccc3)c3nnc(-c4ccccc4F)o3)CC2)c1C (centres undefined)	none
COCC1CN(C)CC12CCN(C(=O)COc1cccc(C)c1)CC2 (centres undefined)	none
CCn1c(CO)nnc1C1CC(NC(=O)CCc2c(C)nn(C)c2C)C1 (centres undefined)	none
COc1ccc(S(=O)(=O)c2cc3cc(OC)ccc3oc2=O)cc1	none
Cc1oc(-c2ccccc2)nc1CN1CCCC(C(=O)N2CCC(c3nc(C(=O)N4CCCC4)c(C)o3)CC2)C1 (centres undefined)	none
Cc1cc(CCCOc2c(C)cc(-c3noc(C(F)(F)F)n3)cc2C)on1	nsP2pro inh inconclusive | nsP2 cell sec inactive | NSP2 full ctr inactive | Furin counterscr inactive | NS23 peptide cs inactive | Papain cs inactive | nsP2pro confirm inactive | HCV NS3 counter inactive
CC1(C)O[C@H]2CC(=O)OC[C@@]23C1=C(O)C(=O)[C@]1(C)C3CC[C@@]2(C)[C@H](c3ccoc3)OC(=O)[C@H]3O[C@]321 (some centres undefined)	nsP2pro inh inconclusive | nsP2 cell sec inactive | NSP2 full ctr inactive | Furin counterscr inactive | NS23 peptide cs inactive | Papain cs inactive | nsP2pro confirm inactive | HCV NS3 counter inconclusive
O=[N+]([O-])c1cc(S(=O)(=O)Nc2ccc(O)c3ccccc23)ccc1Cl	nsP2pro inh 5µM | nsP2 cell sec inconclusive | NSP2 full ctr 16µM | Furin counterscr inactive | NS23 peptide cs 12µM | Papain cs inconclusive | nsP2pro confirm 5.7µM | HCV NS3 counter inactive
CC1=C(C(=O)Nc2ccccc2)C(c2ccccc2Br)N=C(Nc2nc3ccccc3o2)N1 (centres undefined)	none
COc1cc(F)c(S(=O)(=O)N2CCN(S(=O)(=O)c3ccc4c(c3)OCCO4)CC2)c(F)c1	none
O=C(c1ccc(C(F)(F)F)cc1)N1CCCC2(C1)C(=NC1CCCC1)NC(=O)N2c1cccnc1 (centres undefined)	none
COc1ccccc1N1CCN(C(c2ccccc2)c2nnc(-c3ccccc3Cl)o2)CC1 (centres undefined)	none
NC(=O)C1CCN(c2ncc(-c3ccc4c(c3)OCO4)s2)CC1	none
Cc1cccc2nc(-c3ccco3)c(Nc3ccc4c(c3)OCO4)n12	none
Cc1ccc(-c2cc3n(n2)CCCN(C(=O)c2cc(CN4CCOCC4)on2)C3)o1	nsP2pro inh 1µM | nsP2 cell sec inactive | NSP2 full ctr 14.6µM | Furin counterscr inactive | NS23 peptide cs inconclusive | Papain cs inactive | nsP2pro confirm 7.11µM | HCV NS3 counter inconclusive
CCOc1ccc(CC(=O)N2CCC[C@H]2c2nc(-c3ccc(OC)cc3)no2)cc1	none
COc1ccc(S(=O)(=O)N2CCN(S(=O)(=O)c3ccc(OC)cc3)CC2)cc1	none
CNC(=O)c1cc(C2CC2)nc2c1c(C1CCCN(C(=O)Cc3ccccn3)C1)nn2C (centres undefined)	none
CCc1ccc(NC(=O)Cn2c(=O)c3cc(Cl)ccc3n3nncc23)cc1	none
CN1CCN(c2ccc(Nc3ncc4cc5n(c4n3)C3(CCCCC3)CNC5=O)nc2)CC1	none
Nc1c(Br)cc(Br)cc1CNC1CCC(O)CC1 (centres undefined)	none
N#Cc1ccc(-c2ccc(CNc3ccc(C4CCNCC4)cc3)o2)cc1	none
COc1cc(CCO)ccc1O[C@@H]1O[C@H](CO)[C@@H](O)[C@H](O)[C@H]1O	nsP2pro inh inconclusive | nsP2 cell sec inactive | NSP2 full ctr inactive | Furin counterscr inactive | NS23 peptide cs inactive | Papain cs inactive | nsP2pro confirm inconclusive | HCV NS3 counter inactive
CCCCN(C)C(=O)Cn1nc(-c2ccc(C(F)(F)F)cc2)ccc1=O	none
COc1ccc([N+](=O)[O-])c(S(=O)(=O)c2ccccc2)n1	nsP2pro inh 2.2µM | nsP2 cell sec 1.8µM | NSP2 full ctr 13µM | Furin counterscr inconclusive | NS23 peptide cs 3.3µM | Papain cs inactive | nsP2pro confirm 5.7µM | HCV NS3 counter inconclusive
O=C(c1ccco1)N1CCN(C(=O)c2cnn(-c3cccc(F)c3)c2C2CCNCC2)CC1	none
CC(C)(C)OC(=O)N1CCN(c2cccc(NCc3ccc(-c4ccc(C#N)cc4)o3)c2)CC1	none
COc1ccc(C(=O)NCC(c2cccnc2)N2CCN(c3ccccc3)CC2)cc1 (centres undefined)	none
O=c1[nH]c2ccc(S(=O)(=O)Nc3cc(Cl)ccc3O)cc2o1	none
N#Cc1ccc(-c2ccc(CNc3ccc(N4CCC(C(F)(F)F)CC4)cc3)o2)cc1	nsP2pro inh 2.8µM | nsP2 cell sec inactive | NSP2 full ctr inconclusive | Furin counterscr inactive | NS23 peptide cs inactive | Papain cs inactive | nsP2pro confirm inconclusive | HCV NS3 counter inconclusive
O=C(NC1CCN(c2ccnc3ccnn23)C1)c1cc(F)ccc1Br (centres undefined)	none
N#Cc1ccc(-c2ccc(CNc3ccc(N4CCN5CCCCC5C4)cc3)o2)cc1 (centres undefined)	none
CC(=O)N1CCN(c2ccc(NCc3ccc(-c4ccc(Br)cc4)o3)cc2)CC1	none
O=C(OCC#CCSc1nnc(-c2ccc3ccccc3c2)o1)c1ccsc1	none
Cc1cc(Nc2cc(N)ncn2)c(=O)n2c1C(=O)NC21CCCCC1	none
Fc1ccc(C(c2nnc(-c3ccccc3)o2)N2CCN(c3cccc(Cl)c3)CC2)cc1 (centres undefined)	none
Cc1cnc(CCNC(=O)c2n[nH]c(=O)c3ccccc23)n1C1CCCCC1	none
